Anesthetic bind – qHTS Assay for Identification of Novel General Anesthetics | apoferritin/1-aminoanthracene competitive binding, fluorescence | Potency, µM (titrated, usually from 77.5 µM), without a hit: at the highest dose activity change, negative = displacement, usual class: inhibitors | 0.074% of 350,000 active; note: % is set by controls: 0 for no effect and ±100 for the full control effect; nearly all actives have a fitted effect of over 20% in size
Target sequence (P02791 2-175 limits assumed): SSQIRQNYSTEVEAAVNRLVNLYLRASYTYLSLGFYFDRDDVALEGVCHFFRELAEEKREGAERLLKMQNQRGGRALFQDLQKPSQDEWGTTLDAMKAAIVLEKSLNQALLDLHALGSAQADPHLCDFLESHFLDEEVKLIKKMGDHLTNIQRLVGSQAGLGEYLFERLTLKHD
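10 uM apoferritin + 50% sat. 1-AMA, PBS; cpd 10 min RT; Ex380/Em535 endpoint; normalized to free probe vs complex; 4-param Hill fit; propofol titration as pos. ctrl.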
TSG101-PTAP inh – qHTS Assay for Iinhibitors of HIV-1 Budding by Blocking the Interaction of PTAP/TSG101. Tumor susceptibility gene 101 protein (Homo sapiens), Q99816. Fluorescence polarization, FITC-PTAP peptide / Tsg101 binding. Potency, µM (highest dose often 115 µM), for the others: at the highest dose activity change, negative = inhibition, hits mostly inhibitors. 340,000 tested, under 10 active; active = well fitted inhibition curve with a large enough effect in the main read-out, with a control signal flat, not every such curve was filed as active; inconclusive = small, poorly fitted or top-dose-only effect, or effect the other way, or a change in a side signal; inactive = no such curve, though single readings can be large or run the other way; note: % of control where 0% means no effect
Target sequence (Q99816 whole entry, looked up): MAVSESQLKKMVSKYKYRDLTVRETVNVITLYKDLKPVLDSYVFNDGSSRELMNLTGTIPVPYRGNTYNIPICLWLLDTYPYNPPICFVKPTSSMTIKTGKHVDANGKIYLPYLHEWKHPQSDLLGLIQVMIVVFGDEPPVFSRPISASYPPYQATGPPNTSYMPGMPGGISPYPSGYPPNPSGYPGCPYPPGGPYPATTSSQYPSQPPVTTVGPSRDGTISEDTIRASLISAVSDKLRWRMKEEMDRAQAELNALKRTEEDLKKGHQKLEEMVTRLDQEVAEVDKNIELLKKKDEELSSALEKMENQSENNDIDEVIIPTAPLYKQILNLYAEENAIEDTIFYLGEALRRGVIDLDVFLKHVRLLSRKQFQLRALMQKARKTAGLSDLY
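Tsg101 binding domain (10 uM final) was mixed with compound and a FITC-labeled PTAP peptide (50 nM final) in HEPES pH 7.5 buffer with NaCl, Tween 20, EDTA and TCEP; fluorescence polarization was read after 20 min at r.t.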
Epigenetic reg – Quantitative High-Throughput Screen for Regulators of Epigenetic Control; 0.2% of 280,000 active; Potency, µM (top dose mostly 53.9 µM), without a hit: at the top dose GFP activation, actives largely listed as activators; murine LDR cells, GFP reporter derepression, 30 h; note: % of control where 0% means no effect; nearly all actives have a fitted effect of over 60% in size
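GFP-positive cell count by laser-scanning cytometry (objects 20–120 um) after 30 h, 37 C compound exposure of murine LDR cells; reporter is CMV-GFP integrated at a silenced locus, inducible by HDAC or DNMT inhibitors.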
PINK1 modulator – A Quantitative High throughput Screen to Identify Chemical Modulators of PINK1 Expression. Potency, µM (doses to about 76.6 µM), for the others: at the top dose activation (PINK1 increase), most hits filed as activators. 0.2% of 410,000 active. PINK1 immunofluorescence, high-content cytometry, 24 h; active = well fitted activation curve with a large enough effect; inconclusive = small, poorly fitted or top-dose-only effect; cell line not stated here; note: % of control where 0% means no effect; nearly all actives have a fitted effect of over 65% in size
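PINK1 protein level read as immunofluorescence by microplate cytometer in a fixed, stained stable cell line after 24 h exposure to five compound concentrations, with CCCP as control.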
HttQ103 aggreg – qHTS Multiplex Assay to Identify Dual Action Probes in a Cell Model of Huntington: Aggregate Formation (GFP) | PC12 HttQ103-GFP aggregates, Acumen cytometry, 40 h | Potency, µM (highest dose often 46.1 µM), inactives show top-dose activity change, negative = inhibition, most hits filed as inhibitors | 1.1% of 220,000 active | AID 1688, 2009; note: % is set by controls: 0 for no effect and ±100 for the full control effect; nearly all actives have a fitted effect of over 60% in size
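Multiplexed with ATP-based cell death, this channel scores GFP aggregates in PC12 cells expressing inducible HTTex1-Q103-GFP. Induction used 100 nM tebufenozide; compounds were tested in concentration series.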
HTT ATP protect – qHTS Multiplex Assay to Identify Dual Action Probes in a Cell Model of Huntington: Cytoprotection (ATP); PC12 HTT-Q103 induced, cytoprotection, ATP luminescence, 40 h; Potency, µM (titrated, usually from 56.4 µM), inactives show cytoprotection (ATP increase), usual class: activators; 0.14% of 230,000 active; AID 1471, 2008; note: % of control where 0% means no effect; nearly all actives have a fitted effect of over 45% in size
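Quantitative HTS on tebufenozide-induced (100 nM) PC12 cells expressing HTTQ103 exon 1–GFP; compounds tested as a concentration series; survival measured via cellular ATP.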
An asterisk follows results filed as active; ? = inconclusive; . = not tested or not shown; ! = not active in a repeat; [ ] = dose if it differs, or a comment. This excerpt belongs to a sample that is enriched for hits. Unless noted, calls come from the whole dose curve; as a rule, active = well fitted curve in the direction sought with a large enough effect; inconclusive = small, poorly fitted or top-dose-only effect, or another doubt; inactive = no such curve, though single readings can be large; an effect the other way counts as inactive or inconclusive. Potency is the fitted concentration of half-maximal effect.

SMILES	Anesthetic bind	TSG101-PTAP inh	Epigenetic reg	PINK1 modulator	HttQ103 aggreg	HTT ATP protect
CC(=O)N1CCC[C@H]1C(=O)NCC1Cc2cc(F)cc(-c3ccc(F)c(C)c3)c2O1 (some centres undefined)	.	.	.	-0.7%	.	.
NS(=O)(=O)c1ccc(CCNC(c2ccccc2)c2ccccc2)cc1	-13.2%	-4.1%	.	0.9%	.	.
CCCC(=O)NC(c1ccc2c(c1)OCO2)c1cc(Cl)c2cccnc2c1O (centres undefined)	3.0%	-3.7%	?	4.3%	2.82µM*	-68.6%[10 µM]
CCOC(=O)/C(=C\C=C1/Sc2ccccc2N1CC)C(C)=O	-11.6%	?	15.8µM*	7.8%	-10.4%	-6.5%[10 µM]
Cc1ccc2[nH]c(=O)c(CN(Cc3ccccc3)Cc3nnnn3Cc3ccccc3)cc2c1	.	.	.	3.7%	.	.
Cc1ccc2[nH]c(=O)c(CN(Cc3nnnn3Cc3ccccc3)C3CCCC3)cc2c1	-5.3%	-7.6%	-2.1%	.	0.891µM*	-55.3%[10 µM]
Cc1ccc(C2=NN(CC(=O)NCCc3ccccc3)C(=O)CC2)cc1	2.51µM*	.	-1.2%	-0.9%	.	.
COc1ccc(NC(=O)c2ccc3c(c2)NC(=O)CS3)cc1S(=O)(=O)Nc1ccc(Br)cc1	-3.3%	-0.8%	2.2%	6.5%	17.8µM*	-132.5%
COc1ccc(-c2nc3ccc(Br)cn3c2Cc2ccccc2)cc1OC	.	.	.	18.6%	.	.
Cc1c(C(=O)NCC(C)(C)N2CCOCC2)cnn1-c1ncc2c(n1)-c1ccccc1CCC2	.	.	.	0.6%	.	.
Cc1ccc(N/C=C/c2onc(C)c2[N+](=O)[O-])cc1	0.8%	2.8%	12.9%	6.2%	9.0%[9.22 µM]	14.6%[10 µM]
COCC(=O)Nc1cc(C(=O)N2CCc3c(Cl)cccc3C2)c2c(c1)nc(-c1ccncc1)n2C	.	.	.	0.0%	.	.
COc1ccc(CCNC(=O)c2cc(-c3ccc(C)c(C)c3)nc3ccccc23)cc1OC	?	.	13.2%	4.4%	.	.
Cc1cc(Sc2nc(N)ncc2[N+](=O)[O-])ncn1	-7.3%	-2.2%	?	2.6%	?	-152.6%
CC1=CC(C)=Nc2ccc(C)cc2N1	0.2%	-5.1%	-0.9%	0.4%	0.891µM*!	?
CO[C@H]1[C@H](NC(=O)c2cccs2)c2ccccc2C12CCN(Cc1cccn1-c1cccnc1)CC2	.	.	.	0.3%	.	.
C=CCn1c(COc2ccccc2)nnc1SC(C)C(=O)N/N=C/c1cc(Cl)ccc1O (centres undefined)	-18.6%	2.2%	0.0%	-0.6%	10µM*	-41.2%
COc1ccc(-n2c(CNC(=O)c3ccccc3C(F)(F)F)nnc2SC)cc1	.	.	.	-0.3%	.	.
CC(=O)Nc1ccc(NC2=C/C(=N/S(=O)(=O)c3cccs3)c3ccccc3C2=O)cc1	-13.6%	-0.1%	7.4%	-0.8%	5.62µM*	.
COC(=O)c1cccc(C(=O)NCc2nc(-c3cccc(NC(=O)c4ccoc4C)c3)oc2C)c1	.	.	.	3.4%	.	.
COc1ccc(CNC(=O)CSc2ncc3c(n2)-c2ccc(Cl)cc2N(Cc2ccccc2)S3(=O)=O)cc1	-14.1%	.	15.8µM*	3.5%	.	.
O=C(Nc1nnc(C(F)(F)F)s1)C1COc2ccccc2O1 (centres undefined)	-14.9%	-3.5%	-0.7%	?	25.1µM*	-23.3%
CC/C(C)=N\N=C\c1c(O)n(CC)c2cc(C3=NNC(=O)CC3)ccc12	0.9%	4.5%	0.0%	1.4%	-23.7%	3.0%[10 µM]
Cc1ccc(C)c(S(=O)(=O)NCc2ccncc2)c1	-10.1%	-2.1%	-1.1%	0.9%	10µM*	-15.1%
C=CCn1c(COc2ccc(Cl)cc2)nnc1SCC(=O)N/N=C/c1cccc(O)c1	?	-4.5%	0.0%	14.7%	9.0%	-17.5%
SMILES	Anesthetic bind	TSG101-PTAP inh	Epigenetic reg	PINK1 modulator	HttQ103 aggreg	HTT ATP protect
CC1(C)Cc2ccccc2C(/C(=N\Nc2cccc(Cl)c2)C(N)=O)=N1	-20.1%	-3.7%	1.3%	-3.6%	?	-14.1%[10 µM]
Cn1c(/C=N/Nc2nc3ccccc3[nH]2)nc2ccccc21	4.0%	-4.1%	3.0%	0.5%	?	-138.5%
COc1cc(/C=C/c2ccc3ccccc3n2)cc(OC)c1OC	.	.	.	6.3%	.	.
O=C(NC1CCCCC1)c1sc(=S)n2c1[nH]c(=O)c1ccccc12	-12.7%	-9.1%	-0.9%	25.1µM*	?	-72.6%
CCC(c1nnnn1Cc1ccco1)N(CCc1ccccc1)Cc1cc2cc(C)ccc2[nH]c1=O (centres undefined)	4.4%	-5.4%	-7.0%	7.8%	28.2µM*	-17.5%[10 µM]
CCOC(=O)N1CCC(Nc2ncnc3c2cnn3-c2ccc(C)cc2C)CC1	-10.0%	-1.9%	-0.8%	0.4%	12.6µM*	-10.8%
CCN(CC)S(=O)(=O)c1ccc(C(=O)Nc2nnc(COC)o2)cc1	-7.1%	-3.6%	1.9%	0.2%	4.7%	-41.5%
CC(=O)c1c(C)[nH]c(C(=O)COc2cc(C)cc(C)c2)c1C	-18.2%	-1.6%	0.0%	14.9%[38.3 µM]	-16.6%	7.9%
CC(NC(=O)Nc1nnc(C(F)(F)F)s1)(C(F)(F)F)C(F)(F)F	-21.0%	3.1%	-0.2%	?	2.24µM*	-59.3%
CSc1ccc(/C=c2\s/c(=C\C(=O)C(C)(C)C)n(CC(=O)NCCC3=CCCCC3)c2=O)cc1	2.9%	-7.9%	20µM*	?	-10.9%	9.8%[10 µM]
CC1C(c2ccccc2)N(C)C(c2ccccc2)C(C)C1(O)C#Cc1ccccc1 (centres undefined)	3.9%	0.1%	4.2%	31.6µM*	6.3%	-12.9%[1.9 µM]
CC1CCc2nc(N)c(C#N)c(-c3cccnc3)c2C1 (centres undefined)	-10.6%	-2.0%	0.0%	1.3%	2µM*	17.2%[10 µM]
Cc1nc(NC(=O)C2CC2)sc1C(=O)Nc1ccccc1	3.1%	0.7%	.	2.3%	.	.
O=C(Oc1cc2oc(=O)cc(-c3ccccc3)c2cc1Cl)C1CCCCC1	314.5%	1.7%	-1.4%	1.1%	7.08µM*	-27.2%
CS(=O)(=O)N(CC(=O)NCc1cccnc1)Cc1ccc(Cl)cc1	-4.6%	-8.5%	0.0%	-2.8%[38.3 µM]	-5.1%	9.2%[0.074 µM]
Cc1cc(Cl)nc(-n2nc(C)cc2C)n1	-15.7%	-12.7%	0.9%	0.5%	?	-1.4%[10 µM]
CC(=O)c1cccc(NC(=O)NNC(=O)c2ccc(Cl)cc2Cl)c1	?	-4.2%	-1.3%	0.4%	11.2µM*	-23.0%
